Our source for the growth inhibition, inhibition and outcome values is PubChem BioAssay.

As usually defined, the inhibition is the relative decrease from the control value, in per cent.

A short description of experiment [1]: antimalarial activity against Dd2 strain (AID 2302;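 active = growth inhibition above 50% at the single 2 µM test dose, taken to imply half-maximal potency below 2 µM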;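 also: 0% = DMSO untreated growth and 100% = chloroquine plus artemisinin killed control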). The note with it: P. falciparum Dd2 in RBCs, LDH growth readout, 72 h; at 2 µM; hits give high values.
The nature of experiment [2]: human hepatoma cell viability loss – ATP luminescence, cytotoxicity control for P. falciparum antimalarial project, primary screen (AID 2303;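 active = inhibition above 50%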;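 also: 0% = DMSO wells and 100% = digitonin-killed cells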). The note with it: HepG2 viability, 24-48 h, at 10 µM, hits give high values.
In experiment [3] the target is L-lactate dehydrogenase (Plasmodium falciparum (isolate CDC / Honduras)) (UniProt Q27743). Description: PfLDH activity inhibition – cell lysate, 3D7 strain, counter-screen for P. falciparum growth inhibition project (AID 2304).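 Also: 0% = vehicle and 100% = reference inhibitor.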 The following applies: P. falciparum 3D7 crude extract, LDH APAD/NBT absorbance; at 2 µM; hits give high values. On the technique in general: Counterscreens check selectivity or assay interference.
Sequence of L-lactate dehydrogenase (Plasmodium falciparum (isolate CDC / Honduras)) (Q27743 whole entry, looked up): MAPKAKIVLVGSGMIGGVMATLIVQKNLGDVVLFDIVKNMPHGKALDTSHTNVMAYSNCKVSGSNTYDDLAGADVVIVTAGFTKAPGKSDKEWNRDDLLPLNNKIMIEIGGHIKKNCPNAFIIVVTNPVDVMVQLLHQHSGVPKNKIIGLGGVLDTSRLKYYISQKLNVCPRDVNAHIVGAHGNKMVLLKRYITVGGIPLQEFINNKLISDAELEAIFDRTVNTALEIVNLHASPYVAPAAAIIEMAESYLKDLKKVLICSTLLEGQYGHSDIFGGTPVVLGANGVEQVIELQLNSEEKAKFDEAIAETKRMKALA

Experiment [4] in a line: inhibition of 3D7 malaria parasite growth – strain 3D7 (AID 2306).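 Also: 0% = DMSO wells and 100% = chloroquine plus artemisinin control wells.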 The following applies: P. falciparum 3D7 erythrocytic growth, LDH absorbance, 72 h; at 2 µM; hits give high values.
For experiment [5], the target named is Calcium-dependent protein kinase 1 (Plasmodium falciparum (isolate 3D7)) (UniProt P62344). As to the kind of experiment: PfCDPK1 kinase inhibitors, biochemical, TCAMS library (AID 1159585; cut-off not given, nearly all actives have IC50 up to about 0.98 µM;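 also: inhibitors leave more ATP so luminescence rises with inhibition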). The following applies: recombinant PfCDPK1, Kinase-Glo ATP depletion luminescence. For orientation: Kinase-Glo reads ATP consumption through a luciferase reaction.
Sequence of Calcium-dependent protein kinase 1 (Plasmodium falciparum (isolate 3D7)) (P62344 whole entry, looked up): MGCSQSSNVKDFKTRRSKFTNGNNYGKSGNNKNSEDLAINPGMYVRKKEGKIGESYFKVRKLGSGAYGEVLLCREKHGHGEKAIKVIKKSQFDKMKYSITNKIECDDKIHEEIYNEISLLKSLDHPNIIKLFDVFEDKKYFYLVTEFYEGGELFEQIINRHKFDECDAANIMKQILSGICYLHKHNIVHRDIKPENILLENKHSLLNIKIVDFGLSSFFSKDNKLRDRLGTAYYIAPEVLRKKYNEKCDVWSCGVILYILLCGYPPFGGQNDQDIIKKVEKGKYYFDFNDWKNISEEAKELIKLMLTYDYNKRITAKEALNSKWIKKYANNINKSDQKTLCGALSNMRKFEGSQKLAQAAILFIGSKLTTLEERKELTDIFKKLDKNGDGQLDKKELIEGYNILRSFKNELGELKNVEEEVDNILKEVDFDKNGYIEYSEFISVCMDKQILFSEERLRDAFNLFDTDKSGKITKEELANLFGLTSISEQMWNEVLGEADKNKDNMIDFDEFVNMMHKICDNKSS
The target in experiment [6] is Plasmodium falciparum protein kinase 6 (PK6, PF3D7_1337100) (UniProt Q8IDW1). As to the kind of experiment: PfPK6 kinase inhibitors, biochemical, TCAMS library (AID 1159586). The note with it: recombinant PfPK6, Kinase-Glo ATP depletion luminescence.
Sequence of Plasmodium falciparum protein kinase 6 (PK6, PF3D7_1337100) (Q8IDW1 1-305): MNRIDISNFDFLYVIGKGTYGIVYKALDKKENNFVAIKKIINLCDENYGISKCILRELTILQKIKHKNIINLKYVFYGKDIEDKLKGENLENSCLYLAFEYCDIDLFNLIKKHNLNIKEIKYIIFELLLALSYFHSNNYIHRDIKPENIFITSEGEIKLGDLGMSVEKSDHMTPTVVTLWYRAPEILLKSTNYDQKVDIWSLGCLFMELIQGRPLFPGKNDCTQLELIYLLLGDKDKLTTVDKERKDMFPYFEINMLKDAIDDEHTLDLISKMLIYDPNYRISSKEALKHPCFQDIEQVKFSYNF
Experiment [7] concerns the target Protein kinase 7 (PK7), Plasmodium falciparum 3D7 (PF3D7_0213400) (UniProt Q7YTF7). Description: inhibition of Plasmodium PK7 catalytic activity – biochemical, TCAMS antimalarial set, Kinase-Glo luminescence (AID 1159587). The note with it: recombinant PfPK7, Kinase-Glo ATP depletion luminescence.
For experiment [8], the target named is Calcium-dependent protein kinase 4 (Plasmodium falciparum (isolate 3D7)) (UniProt Q8IBS5). As to the kind of experiment: PfCDPK4 kinase inhibitors, biochemical, TCAMS library (AID 1159588; cut-off not given, nearly all actives have IC50 up to about 0.91 µM). The following applies: recombinant PfCDPK4, Kinase-Glo ATP depletion luminescence.
Sequence of Calcium-dependent protein kinase 4 (Plasmodium falciparum (isolate 3D7)) (Q8IBS5 whole entry, looked up): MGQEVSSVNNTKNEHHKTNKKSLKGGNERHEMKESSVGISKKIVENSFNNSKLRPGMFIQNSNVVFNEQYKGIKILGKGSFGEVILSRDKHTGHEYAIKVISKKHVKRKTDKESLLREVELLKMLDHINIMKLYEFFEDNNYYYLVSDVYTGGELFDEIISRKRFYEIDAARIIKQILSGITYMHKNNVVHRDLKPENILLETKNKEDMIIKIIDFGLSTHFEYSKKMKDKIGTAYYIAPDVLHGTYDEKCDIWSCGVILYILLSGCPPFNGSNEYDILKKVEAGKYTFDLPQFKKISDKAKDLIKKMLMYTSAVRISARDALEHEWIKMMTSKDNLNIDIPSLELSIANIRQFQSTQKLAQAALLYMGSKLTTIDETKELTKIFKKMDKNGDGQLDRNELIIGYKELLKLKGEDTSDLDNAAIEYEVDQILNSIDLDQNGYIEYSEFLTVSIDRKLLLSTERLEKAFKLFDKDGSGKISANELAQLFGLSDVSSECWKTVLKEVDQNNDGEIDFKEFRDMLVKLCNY

A number with no mark means an inactive call. For some of these results: Results with a measured potency or affinity are listed apart. Active and inactive are the calls of the source. Unless noted, no rule for the calls is given here.

Sequence of Protein kinase 7 (PK7), Plasmodium falciparum 3D7 (PF3D7_0213400) (Q7YTF7 1-343): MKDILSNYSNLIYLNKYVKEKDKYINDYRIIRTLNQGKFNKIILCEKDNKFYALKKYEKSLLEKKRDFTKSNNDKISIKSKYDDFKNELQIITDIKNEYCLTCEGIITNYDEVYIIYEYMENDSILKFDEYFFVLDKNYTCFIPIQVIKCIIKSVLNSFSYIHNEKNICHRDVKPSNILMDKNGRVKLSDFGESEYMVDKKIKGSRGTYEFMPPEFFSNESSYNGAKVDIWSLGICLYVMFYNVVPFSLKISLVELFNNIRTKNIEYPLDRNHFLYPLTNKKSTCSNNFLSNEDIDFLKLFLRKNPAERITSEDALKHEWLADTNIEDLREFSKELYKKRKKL

Consider `Cc1cc(N(C)C)nc(Nc2ccc(NC(=O)CCc3ccccc3)cc2)n1`, for which the growth inhibition in experiment [1] was 84% (active); in experiment [4], 100% (active). Further, the inhibition in experiment [2] was 20%; in experiment [3], 1%. Also, the outcome in experiment [5], in experiment [6], in experiment [7] and in experiment [8] was inactive.

Take `CCc1cn2c3c(cc(C(=O)N[C@@H](Cc4cccc(F)c4)[C@H](O)CNC4CCCCC4)cc13)N(C)S(=O)(=O)CC2`: the growth inhibition in experiment [1] and in experiment [4] was 99% (active) each time. Further, the inhibition in experiment [2] was 5%; in experiment [3] it was 0%. Besides, the outcome in experiment [5], in experiment [6], in experiment [7] and in experiment [8] was inactive.

Take `CCCN1CCN(CC(O)CNC(=O)Nc2ccc(Br)cc2)CC1` (stereo not given): the growth inhibition in experiment [1] is 100% (active); in experiment [4], 101% (active). Also, the inhibition in experiment [2] is 10%; in experiment [3] it was 0%. Also, the outcome in experiment [5], in experiment [6], in experiment [7] and in experiment [8] was inactive.

Regarding `COc1ccc(C2(CNCC(O)c3cccc([N+](=O)[O-])c3)CCCC2)cc1OC` (stereo not given), the results for the growth inhibition in experiment [1] and in experiment [4] were 85% (active) and 93% (active), respectively. The inhibition in experiment [2] was 10%; in experiment [3], 5%. For the same molecule, the outcome in experiment [5], in experiment [6], in experiment [7] and in experiment [8] was inactive.

For `O=C(/C=C/c1c(Cl)cccc1Cl)NC1CCC(CN2CCC(c3c[nH]c4ccncc34)CC2)CC1` (stereo not given), the growth inhibition in experiment [1] was 100% (active); in experiment [4], 99% (active). Also, the values for the inhibition in experiment [2] and in experiment [3] were 78% (active) and 2%, respectively. The result in experiment [5], in experiment [6], in experiment [7] and in experiment [8] was inactive.

Turning to `Cc1csc(NC(=O)c2cn(-c3ccccc3)nc2-c2cccs2)n1`, the growth inhibition in experiment [1] was 12%; in experiment [4], 95% (active). Moreover, the values for the inhibition in experiment [2] and in experiment [3] were -1% and 4%, respectively. In addition, the outcome in experiment [5], in experiment [6], in experiment [7] and in experiment [8] was inactive.

With `COc1ccc(C(=O)[C@H]2C[C@@H]2CN(C)CC(O)c2cc(C)c(OC)cc2C)cc1` (stereo not given in full), the growth inhibition in experiment [1] was 77% (active); in experiment [4], 90% (active). The inhibition in experiment [2] is 8%; in experiment [3] it was -3%. Moreover, the outcome in experiment [5], in experiment [6], in experiment [7] and in experiment [8] was inactive.

In the case of `O=C(Nc1ccc(OC2CCN(Cc3ccc(F)cc3)C2)c(Cl)c1)c1ccc(F)cc1` (stereo not given), the values for the growth inhibition in experiment [1] and in experiment [4] were 94% (active) and 96% (active), respectively. Moreover, the inhibition was 10% in experiment [2] and -3% in experiment [3]. In addition, the outcome in experiment [5], in experiment [6], in experiment [7] and in experiment [8] was inactive.

On to `CC(C)(C)c1nn(-c2ccc(Cl)cc2)c2[nH]c(=O)c(CNCc3ccc4c(c3)OCO4)cc12`, for which the growth inhibition in experiment [1] was 98% (active); in experiment [4], 100% (active). The figures for the inhibition in experiment [2] and in experiment [3] were 15% and 7%, respectively. The result in experiment [5], in experiment [6], in experiment [7] and in experiment [8] was inactive.

Turning to `CC1CCC(C(C)C)C(OC(=O)CSc2nnc3c(n2)[nH]c2ccccc23)C1` (stereo not given), the growth inhibition in experiment [1] was 74% (active); in experiment [4], 88% (active). The inhibition in experiment [2] was -5%; in experiment [3], -2%. The result in experiment [5], in experiment [6], in experiment [7] and in experiment [8] was inactive.

As to `Fc1ccc(CN2CCN(c3ncnc4cc(-c5ccccc5)sc34)CC2)cc1`, the growth inhibition in experiment [1] and in experiment [4] was 82% (active) each time. For the same molecule, the inhibition was 7% in experiment [2] and 4% in experiment [3]. Besides, the outcome in experiment [5], in experiment [6], in experiment [7] and in experiment [8] was inactive.

In the case of `Cc1cccc2[nH]c(-c3ccc(-c4cccc(NC(=O)NCc5cccc(F)c5)c4)s3)nc12`, the growth inhibition was 8% in experiment [1] and 88% (active) in experiment [4]. Moreover, the inhibition in experiment [2] is 24%; in experiment [3] it was -2%. Moreover, the outcome in experiment [5], in experiment [6], in experiment [7] and in experiment [8] was inactive.

As to `Cc1ccc(Cc2cnc(NCCSCc3ccc(CN4CCOCC4)o3)[nH]c2=O)cn1`, the growth inhibition in experiment [1] was -3%; in experiment [4], 95% (active). For the same molecule, the inhibition was 2% in experiment [2] and -4% in experiment [3]. Besides, the outcome in experiment [5], in experiment [6], in experiment [7] and in experiment [8] was inactive.

Turning to `Cc1c(F)cc(C(=O)NC2CC2)cc1-c1ccc2c(cnn2S(=O)(=O)c2ccc(C#N)cc2)c1`, the growth inhibition is 92% (active) in experiment [1] and 97% (active) in experiment [4]. Moreover, the inhibition in experiment [2] was 17%; in experiment [3], 0%. Also, the result in experiment [5], in experiment [6], in experiment [7] and in experiment [8] was inactive.

In the case of `COc1cccc(C2CCN(CCN3CCC(NC(=O)c4ccc(-c5ccc(Cl)cc5)cc4)CC3)CC2)c1`, the results for the growth inhibition in experiment [1] and in experiment [4] were 42% and 93% (active), respectively. The inhibition in experiment [2] is 31%; in experiment [3] it was -12%. Also, the outcome in experiment [5], in experiment [6], in experiment [7] and in experiment [8] was inactive.

Regarding `N=C(N)c1cccc(OCCCOc2cccc(NC(=O)Nc3ccc([N+](=O)[O-])cc3)c2)c1`, the growth inhibition in experiment [1] is 22%; in experiment [4], 98% (active). Also, the inhibition was 16% in experiment [2] and 3% in experiment [3]. The outcome in experiment [5], in experiment [6], in experiment [7] and in experiment [8] was inactive.

As for `N#Cc1ccc(NC(=O)Nc2ccc3c(c2)CCN(C2CCC2)CC3)cc1`, the growth inhibition in experiment [1] was 11%; in experiment [4], 96% (active). Further, the inhibition was 6% in experiment [2] and -8% in experiment [3]. Also, the result in experiment [5], in experiment [6], in experiment [7] and in experiment [8] was inactive.

`CCN(CC)Cc1cc(NC(=O)c2ccccc2O)ccc1Oc1ccc(Cl)cc1`: the growth inhibition in experiment [1] is 88% (active); in experiment [4], 98% (active). Moreover, the inhibition in experiment [2] is 32%; in experiment [3] it was 3%. Further, the outcome in experiment [5], in experiment [6], in experiment [7] and in experiment [8] was inactive.

For `CN1CCN(CCCCNc2c3ccccc3nc3ccccc23)CC1`, the growth inhibition was -7% in experiment [1] and 101% (active) in experiment [4]. Further, the inhibition was 37% in experiment [2] and 4% in experiment [3]. For the same molecule, the result in experiment [5], in experiment [6], in experiment [7] and in experiment [8] was inactive.

For the molecule `CN(CCN)Cc1ccc(-c2ccc(-c3nc4ccc(F)cc4[nH]3)s2)cc1`, the growth inhibition in experiment [1] was 81% (active); in experiment [4], 96% (active). Moreover, the inhibition in experiment [2] was 31%; in experiment [3], -1%. The outcome in experiment [5], in experiment [6], in experiment [7] and in experiment [8] was inactive.
